Compounds without any hit were thinned out: in the full panel of roughly 83,000, 20% have a hit.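 Interpretation: 100, growth as untreated; towards 0, rising growth inhibition; 0, no net growth; 0 to -100, cell death. Compounds scoring below 10 were considered active.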 A number with no mark means an inactive call. Activity calls are given as the source filed them.

The test system of this assay is HOP-92 NSCLC. As to the kind of experiment: NCI-60 one-dose screen, 48 h (100 = growth as untreated, 0 = no growth, -100 = all killed). Conditions: 10 µM unless noted. The procedure:
Growth inhibition of the HOP-92 human Non-Small Cell Lung tumor cell line is measured as a screen for anti-cancer activity. Cells are grown in 96 well plates and exposed to the test compound for 48 hours. Compounds are tested at a single concentration, which is 10^-5 M for most compounds. The reported endpoint is percent growth (GI% or GIPRCNT), where numbers from 0 - 100% represent growth inhibition, and numbers from -100% - 0 represent cell death. For example, a value of 40 represents 60% growth inhibition. A value of 0 means no net growth occurred over the course of the experiment. A value of -40 indicates 40% of cells at the beginning of the experiment died by the end of the experiment. A value of -100 means all cells are dead at the end of the experiment.
NCI-60 Human Tumor Cell Lines Screen was performed using the standard one-dose NCI protocol, which is described in more detail at https://dtp.cancer.gov/discovery_development/nci-60/default.htm.
Compounds with GIPRCNT values below 10 were considered active. Activity score was based on GIPRCNT using the following formula: […]
Score is 0 for GIPRCNT values of 100 or above, 50 for GIPRCNT values of 0, and 100 for GIPRCNT values of -100.
Take `C=C(C)[C@@H]1CC[C@]2(C=O)CC[C@]3(C)[C@H](CC[C@@H]4[C@@]5(C)CCCNC(C)(C)[C@@H]5CC[C@]43C)[C@@H]12`: the growth was 54.5%.

In the case of `COc1cc(/C=N/NC(=O)c2ccccc2Nc2cccc(C(F)(F)F)c2)ccc1O`, the growth is 67.6%.

`CN(C)C(=O)OCc1nc2c(N3CCOCC3)nc(-c3ccccc3)nc2n1C`: the growth was -68.4% (active).

As for `c1cnc2nc3c(cc2c1)oc1ccccc13`, the growth was 90.3%.

In the case of `CC1(C)[C@H](O)CC[C@]2(C)[C@@H]1CC[C@@]13C[C@@H](CC[C@H]12)[C@@](O)(CO)C3`, the growth is 126%.

For the compound `CN1CCN(C(=O)OCc2nc3c(N4CCOCC4)nc(-c4ccccc4)nc3n2C)CC1`, the growth was -63.5% (active).

With `O=C(Nc1ccccc1)Oc1ccccc1-c1ccccc1`, the growth is 94.7%.

In the case of `Nc1ncc(C#Cc2cncc(NC(=O)c3cccc(C(F)(F)F)c3)c2)c2cccnc12`, the growth was 65.6%.

With `CCOC(=O)N1CCc2c(sc3nc4nc[nH]n4c(=O)c23)C1`, the growth is 93.8%.

`COC(=O)N[C@H]1CCc2cc(OC)c(OC)c(OC)c2-c2ccc(SC)c(=O)cc21`: the growth is 15.2%.

`O=C(NCCN1CCOCC1)OCc1nc2nc(Cl)nc(N3CCOCC3)c2[nH]1`: the growth was 54.3%.

Take `ClCC1(Cn2cnc3c(Cl)nc(Cl)nc32)COC1`: the growth was 73.1%.

Turning to `CC(=O)N1N=C(c2cccc(Nc3ccncc3)c2)CC1c1ccc2c(c1)OCO2` (stereo not given), the growth was 72.1%.

In the case of `S=c1[nH]cccc1-c1nnc2n1Nc1nc3ccc(Cl)cc3cc1CS2`, the growth is 107%.

Take `COc1ccc(C(O)c2cc3c(N)c(C(=O)Nc4ccc(Cl)cc4)sc3nc2C)cc1` (stereo not given): the growth was 49.3%.

`COc1ccc(-c2nc3sccn3c2/C=C/C(=O)c2cc(OC)c(OC)c(OC)c2)cc1`: the growth was -1.77% (active).

`CN(C)c1ccc(-c2c(C#N)c(N)n3nc(N)c(C#N)c3c2C#N)cc1`: the growth is 60.1%.

Turning to `Cc1cn(-c2cc(C(=O)Nc3cccc(C#Cc4cccc5[nH]nc(N)c45)c3)cc(C(F)(F)F)c2)cn1`, the growth is 26.4%.

Consider `CCCCCCCCN1C(=O)/C(=c2\sc3n(c2=O)C2C(NN=3)N(CC)C(=O)N2CC)c2ccccc21` (stereo not given), for which the growth is 62.7%.

On to `O=C(Nc1ccc(F)cc1)c1c(NC(=O)C(F)(F)F)sc2c1CCCCC2`, for which the growth is -28.5% (active).

With `COc1ccccc1Nc1cc(O)c2c(=O)cc(-c3ccccc3)oc2c1`, the growth was 62.2%.

As to `COc1ccc2c(c1)OC13Oc4cc(OC)ccc4C=C1CCCC3=C2`, the growth was 26.6%.

For `CCCCCOc1ccc(/C=N/Nc2cc(C)nc3ccc(Br)cc23)cc1`, the growth is 69.7%.

Turning to `CCCCCCCCCCCCCCCCCCOc1ccccc1N`, the growth was 78.7%.

As to `CCCCCCNC(=O)Oc1ccc(/C(=C(/CC)Cc2ccccc2)c2ccc(OCCN(CC)CC)cc2)cc1`, the growth was 42.3%.

Take `Cc1c2c(cc[n+]1Cc1ccccc1)c1ccc(OCC3CCCCC3)cc1n2CC1CCCCC1`: the growth was -85.6% (active).

Turning to `Cn1c2c(Cl)c(Cl)ccc2c2cc(N)[nH]c(=O)c21`, the growth was 29.9%.

Regarding `Clc1ccc(C2CC(c3cccc(Nc4ccncc4)c3)=NN2c2cc(Cl)cc(Cl)c2)cc1` (stereo not given), the growth was 71.3%.

Take `COc1cccc2c1C(=O)c1c(O)c3c(c(O)c1C2=O)C[C@@](O)(C(=O)CO)C[C@@H]3O[C@H]1C[C@H](N)[C@@H](O)[C@H](C)O1`: the growth is -26% (active).

On to `COc1ccc(C(O)c2cc3c(N)c(C(=O)Nc4cccc(OC)c4)sc3nc2C)cc1` (stereo not given), for which the growth is 37%.

Consider `Cc1cc(Nc2cccc(C(F)(F)F)c2)n2c(nc3ccccc32)c1C#N`, for which the growth was -2.32% (active).

On to `OC(c1ccccc1)c1ccccn1` (stereo not given), for which the growth is 94.4%.

As to `C#Cc1cccc(NC(=O)Nc2ccc(NC(=O)CCl)cc2)c1`, the growth is -66.5% [8.25 µM] (active).

With `Cc1c(C2=CCCCC2)c2ccccn2c1C(=O)c1cccc(S(=O)(=O)N2CCOCC2)c1`, the growth is 53.9%.

Turning to `Cc1c(C(=O)NO)sc2ncnc(Nc3ccc(NC(=S)Nc4ccccc4)cc3)c12`, the growth was 115%.

Regarding `CCN(CC)CCCC(C)Nc1c2c(nc3ccc(OC)cc13)CCCC2` (stereo not given), the growth is 84.2%.

On to `CCOC(=O)c1ccc(Nc2ccnc(SCC(=O)c3ccc(C#N)cc3)n2)cc1`, for which the growth was 105%.

For `C=C(C)[C@H]1CC/C(C)=C/CC[C@]2(C)O[C@H]2CC/C(COC(=O)[C@@H](OC(C)=O)[C@H](NC(=O)c2ccccc2)c2ccccc2)=C\[C@@H]1O`, the growth is 59.4%.

As to `CC(=O)[C@@H]1CC[C@]2(C(N)=O)CC[C@]3(C)[C@H](CC[C@@H]4[C@@]5(C)CCC(=O)C(C)(C)[C@@H]5CC[C@]43C)[C@@H]12`, the growth is 103%.

In the case of `CC(O)/C=C/C=C/C(O)CC/C=C/C(=O)NCC(C)(C)O` (stereo not given), the growth is 96.1%.

These data come from PubChem BioAssay (NCI).
